Measurements from paper PMC4336329 (PLoS ONE, 2015).
Out of some 310,000 compounds screened, about 14,000 (4.5%) showed an effect of 50% or more. Effects have a minus sign here. The list comes from a sample in which strong results are over-represented; it also holds similar structures and randomly drawn compounds.

Each compound was assayed against human ether-à-go-go-related gene (hERG) potassium channel (human, UniProt Q12809) (assay: primary screen, population patch clamp on CHO cells stably expressing hERG; higher = less effect of the substance).
human ether-à-go-go-related gene (hERG) potassium channel, sequence (Q12809 whole entry, looked up): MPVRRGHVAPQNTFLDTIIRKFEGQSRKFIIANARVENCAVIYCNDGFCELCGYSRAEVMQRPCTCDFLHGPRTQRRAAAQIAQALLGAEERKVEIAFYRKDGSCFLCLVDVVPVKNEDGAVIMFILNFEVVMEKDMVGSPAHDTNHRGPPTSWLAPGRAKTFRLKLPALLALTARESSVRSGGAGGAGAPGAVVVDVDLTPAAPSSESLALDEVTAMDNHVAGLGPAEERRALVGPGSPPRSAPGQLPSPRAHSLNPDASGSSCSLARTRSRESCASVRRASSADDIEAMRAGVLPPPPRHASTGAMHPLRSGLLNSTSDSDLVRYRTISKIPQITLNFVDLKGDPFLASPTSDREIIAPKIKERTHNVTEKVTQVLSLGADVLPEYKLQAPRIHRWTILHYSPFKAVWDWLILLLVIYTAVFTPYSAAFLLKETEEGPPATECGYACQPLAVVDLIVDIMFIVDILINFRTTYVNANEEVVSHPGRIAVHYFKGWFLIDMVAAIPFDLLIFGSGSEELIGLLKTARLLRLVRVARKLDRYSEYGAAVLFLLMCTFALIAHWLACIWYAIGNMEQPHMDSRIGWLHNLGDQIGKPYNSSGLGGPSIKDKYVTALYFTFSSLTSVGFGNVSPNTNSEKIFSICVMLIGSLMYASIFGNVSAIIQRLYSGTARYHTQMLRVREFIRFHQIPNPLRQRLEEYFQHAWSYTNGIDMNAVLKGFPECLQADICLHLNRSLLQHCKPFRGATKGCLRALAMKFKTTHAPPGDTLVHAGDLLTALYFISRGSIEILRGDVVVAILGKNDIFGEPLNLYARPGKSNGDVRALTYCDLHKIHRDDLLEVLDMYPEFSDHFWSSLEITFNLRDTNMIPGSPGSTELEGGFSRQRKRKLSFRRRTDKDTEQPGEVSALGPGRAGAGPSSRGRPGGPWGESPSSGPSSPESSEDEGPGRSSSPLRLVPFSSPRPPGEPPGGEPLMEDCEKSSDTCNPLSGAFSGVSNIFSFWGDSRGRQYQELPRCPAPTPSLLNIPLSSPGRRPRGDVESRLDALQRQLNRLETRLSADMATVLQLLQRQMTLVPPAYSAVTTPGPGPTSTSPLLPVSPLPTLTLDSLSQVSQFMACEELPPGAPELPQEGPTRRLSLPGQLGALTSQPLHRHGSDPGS
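Also: peak tail current of the secondary pulse compared with the same well before compound.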

Row | Compound | hERG current change (%, negative = inhibition) at 10uM [%]
1 | COCCC(=O)N1CCC(Oc2ccc(C(=O)NCCSC)cc2)CC1 | 13.6
2 | CN1CCN(Cc2ccc(-c3ccc(Cl)cc3)o2)CC1 | -31.7
3 | Cc1cc(C)n(CCc2nc(-c3cccs3)cs2)n1 | 3.48
4 | COc1ccc2sc(N(CCN(C)C)C(=O)c3cc(Cl)sc3Cl)nc2c1.Cl | -0.167
5 | O=C1CC(c2ccc(F)cc2)Cc2nc(N3CCN(c4ccccc4)CC3)ncc21 (centres unmarked) | 1.48
6 | O=C(CCN1C(=O)c2ccccc2C1=O)Nc1ccc(F)cc1 | -6
7 | COc1cccc(C(C2C(=O)CC(C)(C)CC2=O)C2C(=O)CC(C)(C)CC2=O)c1 | 21.2
8 | CCN1CCN(CC(=O)Nc2cc(C(F)(F)F)ccc2OCCOC)CC1.O=C(O)C(=O)O | -75.4
9 | COc1ccc2c(c1)CC/C(=C\c1ccc(C)o1)C2=O | 8.29
10 | COc1ccc(CCN=Cc2c(C)[nH]n(-c3ccc([N+](=O)[O-])cc3)c2=O)cc1OC | 16.4
11 | O=C(c1ccco1)N1CCN(c2nc3ccccc3c(=O)n2-c2ccccc2)CC1 | -54.9
12 | Cc1cc(CNC(=O)Cn2cc([N+](=O)[O-])cn2)c2ccccc2n1 | -11.5
13 | O=C(CSCc1ccc(Br)cc1)N1CCOCC1 | 3.5
14 | CCOC(=O)C1CCN(c2c(N3CCCC(C(=O)OCC)C3)c(=O)c2=O)CC1 (centres unmarked) | -22.8
15 | Cc1cc(-c2ccc(C)c(S(=O)(=O)NCc3cccc(Br)c3)c2)on1 | -22.2
16 | Cc1cc(Br)c(NC(=O)Cn2c([N+](=O)[O-])cnc2C)cc1C | 4.01
17 | COc1ccc(CNC(=O)C(C)n2nc(C)c3c(C)n(-c4ccccc4)nc3c2=O)c(OC)c1 (centres unmarked) | -8.08
18 | O=C(OCc1ccccc1)/C(=C/c1cccc(Br)c1)NC(=O)c1ccco1 | -52.5
19 | OCC1CO1 (centres unmarked) | 15.8
20 | Cc1ccc(NC(=O)CCN2CCN(C/C=C/c3ccccc3)CC2)cc1.Cl | -90.9
21 | Clc1ccc(-c2nc(NCCN3CCOCC3)c3ccccc3n2)cc1 | -15.6
22 | Cc1ccc(Cl)cc1N1CCN(C(=O)c2ccc(CS(=O)Cc3ccc(Cl)cc3)o2)CC1 (centres unmarked) | 13.9

Row | Compound | hERG current change (%, negative = inhibition) at 10uM [%]
23 | Cc1ccc(S(=O)(=O)N2CCN(C(=O)Cc3ccccc3)CC2)cc1C | -2.97
24 | CC(=O)c1cccc(OCC(O)CNCCc2ccc(Cl)cc2)c1 (centres unmarked) | -49
25 | Cc1ccc(N2CC(C(=O)Nc3cccnc3)CC2=O)cc1 (centres unmarked) | -9.42
26 | O=Cc1cccc(OC(=O)Nc2ccccc2)c1 | 6.95
27 | COC(=O)C1CCN(C(=O)COC(=O)Cc2c[nH]c3ccccc23)CC1 | 3.1
28 | C/C(CC(=O)Nc1ccccc1)=N\NC(=O)COc1ccc(C)cc1Br | 2.14
29 | O=C(CSc1nc2c(sc3ccccc32)c(=O)n1CCCN1CCOCC1)NCC1CCCO1 (centres unmarked) | -14.3
30 | Cc1sc(NC(=O)c2ccccc2)c(C(c2ccccn2)N2CCN(CCO)CC2)c1C (centres unmarked) | -53.7
31 | Cn1cccc1Cc1nnc(SCC(=O)Nc2cccc(F)c2)n1CCc1ccccc1 | -20.3
32 | Cc1ccc(SCC(=O)Nc2ccc(N3CCN(C)CC3)c(F)c2)cc1 | -64.4
33 | COc1ccc(CNC(=O)CN2CCN(c3ccc(F)cc3)CC2)cc1 | -39.1
34 | Cc1ccc2c(c1)N(C(=O)CCC(=O)NCCCN1CCC(Cc3ccccc3)CC1)CCO2 | -77.1
35 | O=C(NCC(=O)N1CCN(C(=O)c2ccco2)CC1)c1cccc(Cl)c1 | -48.6
36 | CN(C)C/C=C(\c1ccc(Br)cc1)c1cccnc1.Cl.O | -63.7
37 | CC(Sc1ccccc1)C(=O)NCC(c1ccco1)N1CCCCC1 (centres unmarked) | -9.36
38 | C=CCn1c(Cc2csc(N)n2)nnc1SCC(=O)OCC | -0.614
39 | CCCNC(=O)NC(=O)COC(=O)c1cccc(NS(=O)(=O)c2ccc(F)c(F)c2)c1 | -12
40 | Cc1c(C(=O)N2CCOCC2)sc2nc(-c3ccccc3)cn12 | -11.2
41 | COc1ccc(C(=O)NCc2cc(C)nc3ccccc23)cc1 | -13.6
42 | COc1ccc(OC)c(/C=N/NC(=O)c2cnccn2)c1 | 1.45
43 | COC(=O)c1[nH]c2ccccc2c1NC(=O)CN1CCN(C(=O)c2ccco2)CC1 | -32.8
44 | CC(c1ccccc1)N1CCC(CNC(=S)Nc2cccc(Cl)c2)C1 (centres unmarked) | -29.2
